From article PMC7819943, “Rice protein-binding microarrays: a tool to detect cis-acting elements near promoter regions in rice”
The full ranking holds about 35,000 sequences; the median of “fluorescence intensity (a.u.)” is about 10,000, and the highest 2% start at about 52,000. The sample as a whole holds a higher share of the highest values than the screen did.

Biological target: T1, OsWOX13 (Oryza sativa, UniProt Q5QMM3 1-267)
T1 sequence: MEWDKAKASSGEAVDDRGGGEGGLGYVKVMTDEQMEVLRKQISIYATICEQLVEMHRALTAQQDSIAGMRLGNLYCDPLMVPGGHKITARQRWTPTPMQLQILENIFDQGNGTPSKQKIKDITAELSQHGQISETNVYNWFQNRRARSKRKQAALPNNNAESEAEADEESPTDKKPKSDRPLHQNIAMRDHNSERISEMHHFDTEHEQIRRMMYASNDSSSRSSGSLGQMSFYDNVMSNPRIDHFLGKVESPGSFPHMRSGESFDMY
Assay: protein-binding microarray (RPBM); PBS, 2% BSA, 51.3 ng/ul salmon testes DNA, 50 uM zinc acetate, 200 nM TF, 25 C, 1 h; high values mean tight binding
Conditions: protein: recombinant; tags: N-terminal polyhistidine and DsRed monomer fusion (pET32a); label: CyDye5-dUTP incorporated in the synthesized complementary strand; 3' TTTTT single-stranded linker to array surface; dsDNA, one strand shown
Method in brief: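 The binding signal is fluorescence intensity per feature, in arbitrary units, read on an Axon 4000B scanner. Polyhistidine- and DsRed-tagged transcription factors (N-terminal fusions) from E. coli BL21-CodonPlus were purified on Ni–NTA and applied at 200 nM for 1 h at 25 °C to a double-stranded, BSA-blocked custom Agilent array in buffer with 50 µM zinc acetate.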

| Sequence | binding signal |
| --- | --- |
| GACTAAATTTTAATCCCTATCACATCGGATATTTGACACTCGGAGTCACCTAGTGCAG | 7230 fluorescence intensity (a.u.) |
| GTTTGTGATTAATCTGATTTCGTACTATTAACGTGCAACTCGGAGTCACCTAGTGCAG | 31300 fluorescence intensity (a.u.) |
| AAGTTTGATTAAAATTGGAACGATGTGATGGAAAAGTTAGCGGAGTCACCTAGTGCAG | 17300 fluorescence intensity (a.u.) |
| ATTTAATTAATATGTTAATGAGCTAATCCGTTTTCGGGACCGGAGTCACCTAGTGCAG | 52300 fluorescence intensity (a.u.) |
| CTCCCAATATAATTATTTTCTATTTTCACAAACTCAGATACGGAGTCACCTAGTGCAG | 5940 fluorescence intensity (a.u.) |
| ATAATAATTAGTCATAAAGACAAGTGCTTATGCCCACTTACGGAGTCACCTAGTGCAG | 16700 fluorescence intensity (a.u.) |
| GCTTAAATTAATATACCTGAACCGGCGAGCATTTAAATTTCGGAGTCACCTAGTGCAG | 5370 fluorescence intensity (a.u.) |
| GAACTAATTGATACATTAGCCACTTGATGAGCTCCTCTCCCGGAGTCACCTAGTGCAG | 58600 fluorescence intensity (a.u.) |
| CACATCAACCTGCACCAATCATGCCATCGAGATCACAACACGGAGTCACCTAGTGCAG | 3970 fluorescence intensity (a.u.) |
| TATATAATTTATTTAATTGGATTTACCAGTTTAAGGGGTTCGGAGTCACCTAGTGCAG | 54300 fluorescence intensity (a.u.) |
| CCAAATTAAGCCATTAATTAATAAAACAATATCATTAGGACGGAGTCACCTAGTGCAG | 28900 fluorescence intensity (a.u.) |
| GTTAATTTTGTGAAATATGTTTGCTGGTTAGTGAATTGTACGGAGTCACCTAGTGCAG | 12400 fluorescence intensity (a.u.) |
| TTTGCCACTAATTAATCTACTAATGGCTTATGATAGTCATCGGAGTCACCTAGTGCAG | 10700 fluorescence intensity (a.u.) |
| ATTAATTAATTAGTCGGCCAACCTAGCTGTTGACTGGGAACGGAGTCACCTAGTGCAG | 55900 fluorescence intensity (a.u.) |
| GCGAAATTAATCTTTTGGTTGTTTCTACCTTTGCTCTGATCGGAGTCACCTAGTGCAG | 5540 fluorescence intensity (a.u.) |
| TTAATTAATTGCTAATTACACTAATTAATTTATTGATAGCCGGAGTCACCTAGTGCAG | 65200 fluorescence intensity (a.u.) |
| CCAATTGGAATGCATTGTCTATTTGTTGTCTAGATCTCTCCGGAGTCACCTAGTGCAG | 3760 fluorescence intensity (a.u.) |
| GGCCAGTAATTAACCATATTTATCATTTAAACTACTCAGTCGGAGTCACCTAGTGCAG | 9040 fluorescence intensity (a.u.) |
| TTGGTGATTGAATCTGAACATGCTGGCCTTTGGGATGACTCGGAGTCACCTAGTGCAG | 28400 fluorescence intensity (a.u.) |
| GTTGATGGGCAGCTTAATTACGGCCCGCCTGTTTAGCCAACGGAGTCACCTAGTGCAG | 17500 fluorescence intensity (a.u.) |
| CCTGATTGCGTGTTGATTTGACAATATGGTGCTACAGTAACGGAGTCACCTAGTGCAG | 54300 fluorescence intensity (a.u.) |
| TGGCCTTGATTTGCTTCCTGAATGTGCCTGCTTCCTTACACGGAGTCACCTAGTGCAG | 18100 fluorescence intensity (a.u.) |
| TGTTGTTAGATGATAAAACATGATTAATATTTTATGCGTGCGGAGTCACCTAGTGCAG | 3610 fluorescence intensity (a.u.) |

| Sequence | binding signal |
| --- | --- |
| CGAAGATTGAGTCCTTTGAAGCCGAGCTCTCCATGGCCATCGGAGTCACCTAGTGCAG | 17100 fluorescence intensity (a.u.) |
| CCAAATGATATAATCATGGCACATGGAGTACTGCTTAAGACGGAGTCACCTAGTGCAG | 9170 fluorescence intensity (a.u.) |
| AAAAGCAGGTTTACTTACGCCTCATGTTCTCACACTAATTCGGAGTCACCTAGTGCAG | 24400 fluorescence intensity (a.u.) |
| CGCTAAAATTAAAAGTTTGATTGAAATTAGAACGATGTAACGGAGTCACCTAGTGCAG | 30300 fluorescence intensity (a.u.) |
| GTCTCTTTGAAATTGAAATTGGGCCTCATTTAGTCTGTTACGGAGTCACCTAGTGCAG | 3500 fluorescence intensity (a.u.) |
| CGTGAGTGAAATTTTAATTACGTGTACATATAGGGGAGTACGGAGTCACCTAGTGCAG | 20500 fluorescence intensity (a.u.) |
| TTTGGATTGGCCAGAACAAGATATACTTTCGAATCTTTTGCGGAGTCACCTAGTGCAG | 11300 fluorescence intensity (a.u.) |
| ACTACTAAGTTAATTGCATTTTACTTCTCTCTCAATCTCGCGGAGTCACCTAGTGCAG | 10000 fluorescence intensity (a.u.) |
| ACAGACATAAATACGATTGATTAAGTAGTAGCCTAGCTAACGGAGTCACCTAGTGCAG | 14600 fluorescence intensity (a.u.) |
| ATGATTAGAGAGAATGGGTTTAGTTATTTGTTGATCCACACGGAGTCACCTAGTGCAG | 29400 fluorescence intensity (a.u.) |
| CTGATTAACTCTTCAATCAAATCCCTAACTTGAGTGCATGCGGAGTCACCTAGTGCAG | 57200 fluorescence intensity (a.u.) |
| ACTAAAATTTGATAAAATTTATTTTGCCTATAATATAAACCGGAGTCACCTAGTGCAG | 6120 fluorescence intensity (a.u.) |
| TTTAATTGTATTAACACTCGTGAGAATGATACATGAGATCCGGAGTCACCTAGTGCAG | 29000 fluorescence intensity (a.u.) |
| TTGCTAATGACGGATTAATTATGCTTAATAAATTCATCTCCGGAGTCACCTAGTGCAG | 20600 fluorescence intensity (a.u.) |
| AAAATAAACAAATCTATCCACTAACAATTTGACATGATATCGGAGTCACCTAGTGCAG | 7240 fluorescence intensity (a.u.) |
| CATGAGTAAATCAATCAGGGATGGCAACATTCAGGTTTAGCGGAGTCACCTAGTGCAG | 12200 fluorescence intensity (a.u.) |
| TTGATTGGATAATTTTGTGGTTTGGGAAGAAATGGTGATGCGGAGTCACCTAGTGCAG | 64000 fluorescence intensity (a.u.) |
| CATTTGCTAATGACGGATTAATTAGGGTTTATAAATTCGTCGGAGTCACCTAGTGCAG | 24400 fluorescence intensity (a.u.) |
| TGATTTGGCTGATTAGATGCAATTTAGTCCTGCCACTGTGCGGAGTCACCTAGTGCAG | 16900 fluorescence intensity (a.u.) |
| TTTGCTAATGACAAATTAATTAGGCTTAATAAATTCGTCTCGGAGTCACCTAGTGCAG | 41500 fluorescence intensity (a.u.) |
| CTACAAAATTAAGCTGATAGCAACATCATTCACACATGGACGGAGTCACCTAGTGCAG | 4120 fluorescence intensity (a.u.) |
| CTAGCCACTTGGTATAATTGACTGAGTCTTGATAAAGCTTCGGAGTCACCTAGTGCAG | 7350 fluorescence intensity (a.u.) |
| CTTAATTTGGCACTGCCCAAGAAAATTTTGACAAGTACTTCGGAGTCACCTAGTGCAG | 9440 fluorescence intensity (a.u.) |
